PubChem BioAssay AID504941 (Broad Institute, 2011)
Out of some 1,200 compounds screened, about 170 (14%) were called active. How the calls were made is not given here. Only a sample is shown. Potency and affinity values are given separately.

Assay: E. coli Tat export inhibitors, dose response, cherry-pick, set 2, plate reader (AID 504941)
Details: E. coli Tat transport reporter; series mostly up to 38 µM; activity change, negative = inhibition: at the top concentration

Activity change, negative = inhibition, inactive:
Cc1ccc[n+](CC(=O)c2cc3ccccc3oc2=O)c1 3.31%
Cc1nc2scc(-c3ccccc3)c2c(=O)n1/N=C/c1ccco1 11.6%
Cc1ccc(-n2c3nc(=O)[nH]c(=O)c-3cc3c(C)nn(-c4ccccc4)c32)c(C)c1 11.6%
COc1ccc(-c2noc(CSc3nnc(-c4ccncc4)n3-c3ccc(F)cc3)n2)cc1OC -7.91%
CCCCc1c(O)nc(SCC(=O)c2ccccc2)[nH]c1=O 3.64%
CCN(CC)CCCn1c(C)cc2c(c1=O)C(c1cccc(Cl)c1)C(C#N)=C(N)O2 (stereo not drawn) 17.9%
Cc1ccc(NC(=O)CN2CCN(c3ccccn3)CC2)c(Cl)c1 12.6%
Cc1cc(Cl)ccc1NC(=O)CN1CCCC1 -11.6%
O=C(CCCn1c(=O)[nH]c2ccsc2c1=O)N1CCCCC1 -18.6%
CC(C)OC(=O)Cn1c(=O)oc2ccccc21 -1.58%
O=C(C1CC(=O)N(C2CCCC2)C1)N1CCN(c2ccc(F)cc2)CC1 (stereo not drawn) -6.74%
Nc1nc2ccc([N+](=O)[O-])c(N)c2s1 15.8%
CCCn1c(=N)c(S(=O)(=O)c2ccc(F)cc2)cc2c(=O)n3cccc(C)c3nc21 -9.12%
CC(C)c1cc(C(N)=O)c(NC(=O)c2cccc(COc3ccc(Cl)cc3)c2)s1 10.4%
CCn1nc(-c2ccccc2)c2nc3ccccc3nc21 27.2%
C=C1CSc2nc(=O)c3c4c(sc3n21)CCCC4 7.3%
COc1ccc(C(CNC(=O)c2cc(SC)ccc2Cl)N(C)C)cc1 (stereo not drawn) 0.77%
O=c1/c(=C/c2ccc(O)c([N+](=O)[O-])c2)sc2nc3ccccc3n12 4.56%
CCn1cc(C(=O)O)c(=O)c2cc(F)c(N3CCN(C(=S)NC(=O)c4ccc(F)c(F)c4)CC3)cc21 422%
Cc1ccnc(NC(c2cccnc2)c2ccc3cccnc3c2O)c1 (stereo not drawn) 1.66%
Oc1c(Br)cc(C2N=C(c3ccccc3)NO2)cc1Br (stereo not drawn) 13.5%
CCOC(=O)C1(c2nc(N)cs2)COC(=O)C1 (stereo not drawn) 8.65%
COc1ccccc1-c1ccc(=O)n(CC(=O)Nc2ccc(C(=O)N3CCCC3)cc2)n1 -4.17%
O=C(c1ccccc1)N1CCN(c2nc3ccc([N+](=O)[O-])cc3s2)CC1 8.95%
Nc1nc(NCC2CCCO2)nc(Nc2cccc(Cl)c2)c1[N+](=O)[O-] (stereo not drawn) -1.52%
COc1ccc(CNC(=O)Cn2nnc(-c3ccc(NC(=O)C4CCCCC4)cc3)n2)cc1 11.5%
Cc1ccc(NC(=O)c2ncn(CCCNCc3ccccn3)n2)cc1C 7.97%
O=C(NCc1cccs1)Nc1cccc(Cl)c1 -9.39%
COc1ccc(CCNC(=O)CN2CCOc3ccccc32)cc1OC 15.9%
COc1ccc(N2CCN(C3CC(=O)N(c4ccc5c(c4)OCCO5)C3=O)CC2)cc1 (stereo not drawn) 31.4%
Cc1ccc(O)c(C(=O)c2coc(=N)c(C(=O)NC(C)C)c2)c1 -5.5%
C=CCNc1ccccc1S(=O)(=O)NCc1ccccc1 15.6%
O=C(Nc1ccc(Oc2ccccc2)nc1)C1CCCCN1Cc1ccc(OCCO)cc1 (stereo not drawn) 1.23%
CCOc1ccc(Nc2nc3c(c(=O)[nH]2)CCCC3)cc1 4.88%
COc1ccc(/C=C/C(=O)Nc2ccccc2C(=O)O)cc1OC 1.99%
NS(=O)(=O)c1ccc(CCNC(=O)Cc2ccc(S(=O)(=O)N3CCCC3)s2)cc1 -6%
CCn1cc(C(=O)O)c(=O)c2cc(F)c(N3CCN(C)CC3)cc21 -89.3%
CC1COc2c(N3CCN(C)CC3)c(F)cc3c(=O)c(C(=O)O)cn1c23 (stereo not drawn) -81.4%
O=C(NC(Cc1ccccc1)c1nc2ccccc2[nH]1)c1ccc(Cl)c([N+](=O)[O-])c1 (stereo not drawn) -0.833%
CCOC(=O)c1c(C)[nH]c(C(=O)N(C)Cc2cccc(OC)c2OC)c1C -7.53%
COc1ccccc1NS(=O)(=O)c1cccc(N=C2N=C(N)c3ccccc32)c1 -10.2%
CC(=O)Nc1sc(NC(=O)c2ccccc2)nc1-c1cccs1 -0.47%
Cc1ccc(/C=N/NC(=O)c2ccc(Cn3cc([N+](=O)[O-])cn3)o2)cc1 0.708%
O=C(NCc1cccnc1)C(=O)NCC1OCCN1S(=O)(=O)c1ccc(F)cc1 (stereo not drawn) 4.34%
COc1ccc(C(=O)OC(C)CN2CCN(C)CC2)cc1 (stereo not drawn) 3.65%
Cc1ccc(-n2c(O)c(C=Nc3ccccc3-c3n[nH]c(=S)[nH]c3=O)c3ccccc3c2=O)cc1C 3.74%
COc1ccc(/C=C(/NC(=O)c2cccc([N+](=O)[O-])c2)C(=O)O)cc1 -2.44%
Cc1cc(NC(=O)c2ccc([N+](=O)[O-])cc2)n(C)n1 -2.67%
O=C(NC(=S)NNC(=O)c1ccccc1O)c1ccccc1 -1.95%
COCC(=O)Nc1nnc(Cc2ccc(OC)cc2)s1 11%
CC(Oc1cccnc1[N+](=O)[O-])C(=O)N1CCc2ccccc21 (stereo not drawn) 18.9%
Cc1nc(-c2cccc(S(=O)(=O)N3CCOCC3)c2)cs1 5.67%
COc1ccc(NC(=O)c2ccccc2[N+](=O)[O-])cc1OC 2.8%
CCN(CC)S(=O)(=O)c1cc(NC(=O)c2ccc(-n3cncn3)c([N+](=O)[O-])c2)ccc1C -3.92%
NC(=O)Cn1c(-c2nonc2N)nc2ccccc21 -3.26%
CCCC(=O)Nc1ccc(NC(=O)c2ccccn2)cn1 -2.92%
Cc1onc(-c2ccccc2)c1C(=O)Nc1nc(-c2cc(F)ccc2F)cs1 21.2%
Cc1onc(-c2c(F)cccc2Cl)c1C(=O)Nc1sc2c(c1C#N)CCC(C(C)(C)C)C2 (stereo not drawn) -4.11%
Cc1ccccc1NC(=O)NCCN1C(=O)C2C3C=CC(C3)C2C1=O (stereo not drawn) 9.55%
CCOC(=O)c1ccccc1NC(=S)N1CC(C)CC(C)C1 (stereo not drawn) -10%
CCOC(=O)c1sc(Nc2nc3ccc(OC)cc3s2)cc1C 35.6%
CCCn1c(N)c(C(=O)CSc2nnnn2-c2ccc(O)cc2)c(=O)n(C)c1=O 21.5%
COC(=O)/C(=C/c1ccco1)NC(=O)c1ccccc1 3.77%
O=C1OCCN1C(=O)[C@H]1[C@H](c2ccc(Cl)cc2)C(c2ccccc2)=NN1c1ccccc1 8.19%
COc1cccc(-c2cc(=O)c3cc(NC(C)=O)ccc3[nH]2)c1 37.7%
Cc1c(NC2=NC3(CCCCC3)Cc3ccccc32)c(=O)n(-c2ccccc2)n1C 9%
O=C(Nc1cccc(NC(=O)c2cccnc2)c1)c1ccccc1 17.9%
O=C1CN(S(=O)(=O)c2ccccc2C(F)(F)F)CCN1 9.82%
